From PubChem BioAssay (EPA / NIEHS) come the findings set out here.

A short description of test [1]: TOX21_p53_BLA_p5_viability: Viability Assessment in the Tox21 HCT-116 p53 Agonism Beta-lactamase Assay, Phase 5 (AID 2283600). In outline:
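ATP luminescence (CellTiter-Glo, 30 min, RT) served as the viability read-out, with loss of signal indicating cytotoxicity. Compounds in DMSO were pinned at a 217-fold dilution onto 4000 cells/well and incubated 16 h, 37C.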

The target of test [2] is Cellular tumor antigen p53 (Homo sapiens) (UniProt P04637). Nature of the test: TOX21_p53_BLA_p4_ratio: Tox21 HCT-116 p53 Agonism Beta-lactamase Assay, Ratio, Phase 4 (AID 2283601). In short, it runs like this:
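Signal is the blue/green (460nm/530nm) ratio of cleaved versus uncleaved CCF4-AM substrate, read after 2 h substrate loading. Cells were HCT116 carrying the p53-responsive beta-lactamase reporter, dosed 16 h at 37C, 5% CO2; CellTiter-Glo measured in parallel.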

Test [3] in a line: Tanguay_ZF_120hpf_MORT_legacy: (Legacy) Oregon State University Tanguay Lab 120 Hour Post-fertilization zebrafish Assay for Mortality (AID 2283633).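 As to AC50: fitted as increase in binary mortality versus DMSO negative control.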 In outline:
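Brightfield scoring of embryo death (binary) at 24 and 120 hpf; static exposure 6–120 hpf, 28C, sealed and foil-covered. Pronase-dechorionated 5D wild-type larvae, single embryo per well. DMSO 0.64% v/v; trimethyltin chloride 5uM positive control.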

Test [4] in a line: Tanguay_ZF_120hpf_YSE_legacy: (Legacy) Oregon State University Tanguay Lab 120 Hour Post-fertilization zebrafish Assay for Yolk Sac Edema (AID 2283634).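 As to AC50: actives raise the incidence of yolk sac edema above the DMSO baseline.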 In short, it runs like this: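 Binary brightfield scoring of yolk sac edema at 120 hpf; DMSO baseline, gain-of-signal fitting. Dechorionated 5D larvae, one per well, static exposure 6–120 hpf, 28C, 0.64% DMSO. Dead embryos not scored.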

Test [5] can be described thus: Tanguay_ZF_120hpf_AXIS_legacy: (Legacy) Oregon State University Tanguay Lab 120 Hour Post-fertilization zebrafish Assay for Body Axis Malformation (AID 2283635).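 As to AC50: potency for an increased fraction of larvae scored with body axis malformation.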 In short, it runs like this:
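Embryos: 5D wild-type, pronase-dechorionated 4 hpf; static exposure 6–120 hpf, 28C, sealed, dark, 1 embryo/well, 0.64% DMSO. 120 hpf axis malformation scored present/absent; dead embryos excluded. Analysed as gain of signal vs DMSO.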

A short description of test [6]: Tanguay_ZF_120hpf_EYE_legacy: (Legacy) Oregon State University Tanguay Lab 120 Hour Post-fertilization zebrafish Assay for Eye Malformation (AID 2283636).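 Also: binary presence or absence of eye malformation scored by brightfield in 120 hpf larvae.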 In outline:
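Binary brightfield scoring of eye defects at 120 hpf after static exposure from 6 hpf of single pronase-dechorionated wild-type embryos (28C, 0.64% DMSO). Non-mortality endpoints omitted where embryos died; fit vs DMSO.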

A short description of test [7]: Tanguay_ZF_120hpf_SNOU_legacy: (Legacy) Oregon State University Tanguay Lab 120 Hour Post-fertilization zebrafish Assay for Snout Malformation (AID 2283637). In outline: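 Binary snout-malformation call at 120 hpf in wild-type 5D embryos, chorion removed by pronase, under static exposure from 6 hpf at 28C (0.64% DMSO). Embryos dying by 24 or 120 hpf excluded.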
Test [8] in a line: Tanguay_ZF_120hpf_JAW_legacy: (Legacy) Oregon State University Tanguay Lab 120 Hour Post-fertilization zebrafish Assay for Jaw Malformation (AID 2283638).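 As to AC50: active means more embryos with jaw malformation than DMSO controls.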 In outline:
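Binary jaw-malformation calls at 120 hpf by brightfield imaging; DMSO (0.64% v/v) = baseline. Embryos: 5D wild-type, pronase-dechorionated, one per well from 6 hpf, static exposure, 28C, sealed, dark.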

A short description of test [9]: Tanguay_ZF_120hpf_OTIC_legacy: (Legacy) Oregon State University Tanguay Lab 120 Hour Post-fertilization zebrafish Assay for Otic Vesicle Malformation (AID 2283639). In outline: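 Wild-type zebrafish larvae, whole-embryo exposure from early stage to 120 hpf at 28C. Binary brightfield scoring of otic vesicle morphology, fitted in the positive direction against the DMSO baseline.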

A short description of test [10]: Tanguay_ZF_120hpf_PE_legacy: (Legacy) Oregon State University Tanguay Lab 120 Hour Post-fertilization zebrafish Assay for Pericardial Edema (AID 2283640).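 As to AC50: potency for increased incidence of pericardial edema versus DMSO baseline.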 In outline:
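Static waterborne exposure, 5D wild-type embryos, 28C, to 120 hpf; final DMSO 0.64% (vol/vol). Binary PE call at 120 hpf by brightfield; fitted upward vs DMSO baseline. 5uM trimethyltin chloride as positive control.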

The nature of test [11]: Tanguay_ZF_120hpf_SOMI_legacy: (Legacy) Oregon State University Tanguay Lab 120 Hour Post-fertilization zebrafish Assay for Somite Malformation (AID 2283647). In outline: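 Binary brightfield scoring of somite defects at 120 hpf in 5D wild-type larvae; one dechorionated embryo per well, static exposure from 6 hpf, 28C, sealed and dark. Final DMSO 0.64%; trimethyltin chloride 5uM positive control.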

Test [12] in a line: Tanguay_ZF_120hpf_PFIN_legacy: (Legacy) Oregon State University Tanguay Lab 120 Hour Post-fertilization zebrafish Assay for Pectoral Fin Malformation (AID 2283648).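 Also: each larva judged yes or no for fin defect by brightfield with dead larvae skipped.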 In short, it runs like this: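 Pectoral fin malformation was recorded as a binary endpoint at 120 hpf in wild-type Tropical 5D larvae, which had been dechorionated and exposed statically from 6 hpf at 28C in 0.64% DMSO. Dead embryos were excluded.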

A short description of test [13]: Tanguay_ZF_120hpf_CFIN_legacy: (Legacy) Oregon State University Tanguay Lab 120 Hour Post-fertilization zebrafish Assay for Caudal Fin Malformation (AID 2283649). In short, it runs like this:
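Dechorionated 5D wild-type zebrafish, static exposure 6–120 hpf, 28C, sealed and dark, 0.64% v/v DMSO final. Binary fin-malformation call at 120 hpf, brightfield; gain of signal vs DMSO baseline.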

The nature of test [14]: Tanguay_ZF_120hpf_PIG_legacy: (Legacy) Oregon State University Tanguay Lab 120 Hour Post-fertilization zebrafish Assay for Pigmentation Malformation (AID 2283650). In outline: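 Pigment malformation recorded as a binary call at 120 hpf in zebrafish (Tropical 5D) exposed singly from 6 hpf after pronase dechorionation. Static, sealed, 28C exposure, 0.64% DMSO; mortality excludes scoring; positive-direction fit against DMSO.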

Test [15] in a line: Tanguay_ZF_120hpf_SWIM_legacy: (Legacy) Oregon State University Tanguay Lab 120 Hour Post-fertilization zebrafish Assay for Swim Bladder Malformation (AID 2283654).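 Also: swim bladder malformation in each larva scored yes or no under brightfield.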 In outline: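 Scoring is binary for swim bladder defects at 120 hpf, by brightfield inspection of zebrafish larvae. Embryos were exposed singly from 6 hpf after pronase dechorionation, at 28C with 0.64% DMSO; mortality excluded scoring.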

Test [16] is described as follows: Tanguay_ZF_120hpf_TRUN_legacy: (Legacy) Oregon State University Tanguay Lab 120 Hour Post-fertilization zebrafish Assay for Truncated Body (AID 2283655). In outline: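 Whole-embryo zebrafish screen: dechorionated 5D embryos, static exposure 6–120 hpf, 28C, sealed foil-covered plates, 0.64% DMSO. Binary truncation call; gain of signal versus DMSO baseline.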
Test [17] is described as follows: Tanguay_ZF_120hpf_CIRC_legacy: (Legacy) Oregon State University Tanguay Lab 120 Hour Post-fertilization zebrafish Assay for Circulatory Malformation (AID 2283651). In outline:
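Binary circulatory-malformation call at 120 hpf via brightfield imaging, relative to DMSO controls. Embryos (5D strain, chorion removed) received static, light-shielded exposure at 28C.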

The nature of test [18]: Tanguay_ZF_120hpf_BRAI_legacy: (Legacy) Oregon State University Tanguay Lab 120 Hour Post-fertilization zebrafish Assay for Brain Malformation (AID 2283641). In outline:
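Read-out: binary brain morphology call at 120 hpf (brightfield), fitted in gain-of-signal direction vs DMSO. Wild-type Tropical 5D embryos, static exposure, 28C, 0.64% DMSO final; 5uM trimethyltin chloride as positive control.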

SMILES strings stand for the structures. Records with an inconclusive call do not appear. The source made the active and inactive calls. The calls were made as follows: active = hit-call score of the fitted dose curve at least 0.9, where 1 is the maximum; inconclusive = response in the unintended direction; inactive = score below 0.9.

Cellular tumor antigen p53 (Homo sapiens), sequence (P04637 whole entry, looked up): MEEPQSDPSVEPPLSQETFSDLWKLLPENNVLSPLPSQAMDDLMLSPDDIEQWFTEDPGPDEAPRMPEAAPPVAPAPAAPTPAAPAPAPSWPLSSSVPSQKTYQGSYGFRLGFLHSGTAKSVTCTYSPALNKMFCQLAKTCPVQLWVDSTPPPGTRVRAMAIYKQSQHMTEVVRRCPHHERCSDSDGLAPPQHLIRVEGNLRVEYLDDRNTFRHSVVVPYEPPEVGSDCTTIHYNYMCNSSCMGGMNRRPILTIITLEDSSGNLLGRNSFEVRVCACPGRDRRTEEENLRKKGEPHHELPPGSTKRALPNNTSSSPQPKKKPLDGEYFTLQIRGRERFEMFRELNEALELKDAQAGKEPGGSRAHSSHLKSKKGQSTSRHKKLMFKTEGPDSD

On to `CCON=C(CC)C1=C(O)CC(c2c(C)cc(C)cc2C)CC1=O` (stereo unspecified), for which the call in test [1], in [2], in test [3], in [4], in [5] and in test [6] was inactive. Besides, the compound was called inactive in test [7], in [8], in test [9], in [10], in test [11] and in [12]. For the same compound, the outcome in test [13], in test [14], in [15] and in test [16] was inactive.
Regarding `Cc1ccc(-c2c(Cl)nc(C#N)n2S(=O)(=O)N(C)C)cc1`, the outcome in [1], in [4], in test [5], in test [6], in test [7] and in test [8] was inactive. Besides, the call in test [9], in test [10], in test [11], in [12], in [13] and in test [14] was inactive. Besides, the compound was classed as inactive in test [17], in [15] and in test [16]. The AC50 is 17.3 µM (active) in [2] and 1.55 µM (active) in test [3].
As to `COC(=O)c1ccccc1C(=O)OC`, the call in test [1], in test [2], in test [3], in test [4], in test [5] and in test [6] was inactive. For the same compound, the call in test [7], in [8], in test [9], in [10], in test [11] and in test [12] was inactive. For the same compound, the outcome in test [13], in [14], in test [17], in [15] and in test [16] was inactive.
As to `COC(=O)N(OC)c1ccccc1COc1ccn(-c2ccc(Cl)cc2)n1`, the call in test [1], in test [4], in test [5], in test [6], in [7] and in [8] was inactive. For the same compound, the compound was called inactive in [9], in test [10], in test [18], in [11], in test [12] and in test [13]. Besides, the call in test [14], in [17], in test [15] and in test [16] was inactive. Besides, the AC50 in [2] was 1.67 µM (active); in test [3], 0.367 µM (active).
With `CCOC(=O)CC(SP(=S)(OC)OC)C(=O)OCC` (stereo unspecified), the compound was called inactive in test [1], in test [2], in [3], in [9] and in test [17]. Moreover, the concentration at half-maximal activity (AC50) was 37.4 µM (active) in [4]; 34.6 µM (active) in [5]; 38.7 µM (active) in [6]; 38.1 µM (active) in test [7]; 33.7 µM (active) in [8]; 37 µM (active) in test [10]. The AC50 in test [11] was 32 µM (active); in [12] it was 34 µM (active); in test [13], 36.2 µM (active); in test [15], 28.8 µM (active); in test [16], 34.2 µM (active).
As for `CCc1nn(C)c(C(=O)NCc2ccc(C(C)(C)C)cc2)c1Cl`, the AC50 was 46.1 µM (active) in [1]; 76.6 µM (active) in [2]; 6 µM (active) in test [4]; 6.18 µM (active) in test [7]; 4.39 µM (active) in [8]; 5.67 µM (active) in [10]. For the same compound, the call in [3], in [5], in [6], in test [9], in test [11] and in [12] was inactive. Further, the compound was called inactive in [13], in [14], in [17], in test [15] and in test [16].

As a reminder, the AC50 is the midpoint of the concentration-response curve, whichever way the signal moves.
